Reference: PubChem BioAssay
Calls of active or inactive are those of the source.

How the values were obtained:
[1] = small molecules captured by biotinylated probe aFSTL3 – biochemical, small-molecule microarray, fluorescence 635/667, stem cell growth factor project, primary screen (AID 1064); conditions: higher = more signal;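 note: measures binding of the biotinylated anti-FSTL3 antibody to printed compounds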
[2] = binders from COS7 lysate, DM2A8 probe, primary screen, torsin A project, cell lysate, small-molecule microarray, fluorescence 635/667 (AID 1065); conditions: higher = more signal, COS7 lysate expressing mutant human TOR1A
[3] = small molecules captured by biotinylated probe aFGF2 – biochemical, small-molecule microarray, fluorescence 635/667, stem cell growth factor project, primary screen (AID 1067); conditions: higher = more signal;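 note: measures binding of biotinylated aFGF2 protein to printed compounds on slides; z-score merges feature fluorescence and signal-to-noise across triplicate slides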
[4] = small molecules captured by biotinylated probe aFGF10 – biochemical, small-molecule microarray, fluorescence 635/667, stem cell growth factor project, primary screen (AID 1071); conditions: higher = more signal;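 note: score merges 667 nm spot intensity and signal to noise from triplicate slides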
[5] = target: Neurogenic locus notch homolog protein 2 (Homo sapiens) (UniProt Q04721); assay: small molecules binding Notch2 protein – biochemical, small-molecule microarray, 635 nm fluorescence, stem cell growth factors, primary screen (AID 1073); conditions: higher = more signal
Sequence of Neurogenic locus notch homolog protein 2 (Homo sapiens) (Q04721 whole entry, looked up, canonical isoform): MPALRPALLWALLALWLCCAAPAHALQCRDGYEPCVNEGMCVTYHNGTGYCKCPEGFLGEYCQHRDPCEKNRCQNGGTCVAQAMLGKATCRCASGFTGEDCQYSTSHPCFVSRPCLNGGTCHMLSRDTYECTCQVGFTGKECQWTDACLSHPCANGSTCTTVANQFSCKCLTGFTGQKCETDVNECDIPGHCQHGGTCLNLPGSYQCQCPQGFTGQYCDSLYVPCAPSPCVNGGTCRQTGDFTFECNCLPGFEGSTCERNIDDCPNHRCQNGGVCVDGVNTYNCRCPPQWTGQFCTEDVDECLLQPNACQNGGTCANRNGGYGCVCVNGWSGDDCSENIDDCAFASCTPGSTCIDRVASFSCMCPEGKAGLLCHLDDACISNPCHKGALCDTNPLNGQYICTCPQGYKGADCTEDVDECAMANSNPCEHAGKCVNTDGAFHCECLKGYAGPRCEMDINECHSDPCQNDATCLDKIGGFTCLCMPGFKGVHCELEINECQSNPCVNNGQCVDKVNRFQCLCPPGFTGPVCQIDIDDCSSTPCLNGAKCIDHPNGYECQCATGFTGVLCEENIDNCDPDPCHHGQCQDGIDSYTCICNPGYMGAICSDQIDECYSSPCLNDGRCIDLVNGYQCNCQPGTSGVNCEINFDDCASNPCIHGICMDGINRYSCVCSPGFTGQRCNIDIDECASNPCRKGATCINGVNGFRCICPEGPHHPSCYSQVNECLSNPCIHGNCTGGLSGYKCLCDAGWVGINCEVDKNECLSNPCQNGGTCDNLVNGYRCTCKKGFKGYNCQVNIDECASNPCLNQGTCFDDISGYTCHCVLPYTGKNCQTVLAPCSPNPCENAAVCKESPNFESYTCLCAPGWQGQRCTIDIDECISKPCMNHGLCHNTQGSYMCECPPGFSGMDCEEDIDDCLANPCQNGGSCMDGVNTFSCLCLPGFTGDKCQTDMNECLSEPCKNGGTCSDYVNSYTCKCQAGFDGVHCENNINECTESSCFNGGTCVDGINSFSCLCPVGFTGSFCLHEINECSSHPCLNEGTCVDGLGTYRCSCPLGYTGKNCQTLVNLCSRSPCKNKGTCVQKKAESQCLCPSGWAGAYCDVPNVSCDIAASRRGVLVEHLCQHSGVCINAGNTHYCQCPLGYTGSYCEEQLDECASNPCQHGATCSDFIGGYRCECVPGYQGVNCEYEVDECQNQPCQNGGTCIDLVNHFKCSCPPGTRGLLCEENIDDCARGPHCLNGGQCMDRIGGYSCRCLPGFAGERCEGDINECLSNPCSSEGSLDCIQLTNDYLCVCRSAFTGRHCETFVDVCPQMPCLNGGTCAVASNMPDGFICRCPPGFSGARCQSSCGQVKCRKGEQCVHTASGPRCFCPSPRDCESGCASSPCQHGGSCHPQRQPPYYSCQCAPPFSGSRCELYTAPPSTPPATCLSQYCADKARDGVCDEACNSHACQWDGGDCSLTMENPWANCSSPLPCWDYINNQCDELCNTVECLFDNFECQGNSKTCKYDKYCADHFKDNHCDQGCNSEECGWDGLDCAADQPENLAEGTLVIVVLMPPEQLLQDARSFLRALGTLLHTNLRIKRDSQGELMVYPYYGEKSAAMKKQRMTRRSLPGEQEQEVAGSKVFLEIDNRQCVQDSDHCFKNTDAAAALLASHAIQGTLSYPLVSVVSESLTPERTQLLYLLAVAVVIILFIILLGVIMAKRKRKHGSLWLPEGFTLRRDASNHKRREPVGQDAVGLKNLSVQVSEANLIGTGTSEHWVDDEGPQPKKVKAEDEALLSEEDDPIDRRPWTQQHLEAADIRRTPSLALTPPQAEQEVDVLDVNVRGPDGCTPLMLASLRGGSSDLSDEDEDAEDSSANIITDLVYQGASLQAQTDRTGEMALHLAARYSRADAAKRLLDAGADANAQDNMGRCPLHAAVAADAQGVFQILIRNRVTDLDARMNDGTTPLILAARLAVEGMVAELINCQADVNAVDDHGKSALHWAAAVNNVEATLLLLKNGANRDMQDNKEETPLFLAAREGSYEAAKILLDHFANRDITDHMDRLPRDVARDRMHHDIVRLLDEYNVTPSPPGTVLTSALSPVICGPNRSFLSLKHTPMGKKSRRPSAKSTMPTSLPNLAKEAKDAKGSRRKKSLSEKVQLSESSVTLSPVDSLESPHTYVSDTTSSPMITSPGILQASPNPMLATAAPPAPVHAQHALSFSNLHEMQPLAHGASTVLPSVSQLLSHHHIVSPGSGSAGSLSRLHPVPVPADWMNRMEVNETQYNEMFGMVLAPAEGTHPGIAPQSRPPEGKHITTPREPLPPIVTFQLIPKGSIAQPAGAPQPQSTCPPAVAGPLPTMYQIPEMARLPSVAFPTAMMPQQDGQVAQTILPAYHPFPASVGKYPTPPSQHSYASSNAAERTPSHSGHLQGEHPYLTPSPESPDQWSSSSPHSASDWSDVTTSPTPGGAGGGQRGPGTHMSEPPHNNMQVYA

[6] = target: Pro-neuregulin-1, membrane-bound isoform (Homo sapiens) (UniProt Q02297); assay: small molecules binding neuregulin-1 protein – biochemical, small-molecule microarray, fluorescence 635/667, psychiatric disease protein project, primary screen (AID 1075); conditions: NRG1 binding, 635 nm fluorescence, higher = more signal;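 note: score combines 667 nm spot fluorescence with signal to noise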
Sequence of Pro-neuregulin-1, membrane-bound isoform (Homo sapiens) (Q02297 whole entry, looked up, the tested form may be a part, canonical isoform): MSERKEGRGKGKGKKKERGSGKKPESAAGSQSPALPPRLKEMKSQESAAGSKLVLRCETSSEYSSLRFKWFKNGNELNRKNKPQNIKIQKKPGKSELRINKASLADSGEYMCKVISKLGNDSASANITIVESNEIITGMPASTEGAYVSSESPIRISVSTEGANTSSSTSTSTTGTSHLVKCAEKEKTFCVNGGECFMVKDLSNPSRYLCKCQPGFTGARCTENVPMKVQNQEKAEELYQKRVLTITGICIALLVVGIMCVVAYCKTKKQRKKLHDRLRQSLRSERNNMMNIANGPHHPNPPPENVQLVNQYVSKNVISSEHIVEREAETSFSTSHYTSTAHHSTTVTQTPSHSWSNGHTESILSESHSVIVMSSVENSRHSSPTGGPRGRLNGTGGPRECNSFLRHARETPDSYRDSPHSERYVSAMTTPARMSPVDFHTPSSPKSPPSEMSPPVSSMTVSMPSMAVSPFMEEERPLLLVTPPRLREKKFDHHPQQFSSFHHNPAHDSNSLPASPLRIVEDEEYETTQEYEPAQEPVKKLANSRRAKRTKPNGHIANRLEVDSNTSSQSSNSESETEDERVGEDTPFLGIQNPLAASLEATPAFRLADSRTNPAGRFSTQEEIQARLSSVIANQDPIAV

[7] = tested on: Neuregulin-1 EGF-like domain; assay: small molecules binding NRG1 EGF domain – biochemical, small-molecule microarray, 635 nm fluorescence, primary screen (AID 1081); conditions: higher = more signal;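 note: binding of the protein to compounds printed on small-molecule microarray slides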
[8] = FRG1 expression reporter modulators in myotubes – cell-based, C2C12 myotubes, firefly/Renilla luciferase, luminescence, FRG1 inhibition for FSHD, primary screen (AID 1084); conditions: FRG1 promoter luciferase, higher = more signal, called active from +8 up or from −8 down
[9] = small molecules captured by biotinylated probe aFST – biochemical, small-molecule microarray, fluorescence 635/667, stem cell growth factor project, primary screen (AID 1086); conditions: higher = more signal;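 note: score merges 667 nm fluorescence with signal-to-noise of each printed compound spot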
[10] = binders of probe aHhip on microarray, primary screen, stem cell growth factor project, biochemical, small-molecule microarray, fluorescence 635/667 (AID 1087); conditions: higher = more signal;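 note: score merges spot fluorescence at 667nm with spot signal to noise ratio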

Compound | composite z-score [1] | composite z-score [2] | composite z-score [3] | composite z-score [4] | composite z-score [5] | composite z-score [6] | composite z-score [7] | z-score [8] | composite z-score [9] | composite z-score [10]
COCCOC(=O)N1C(=O)[C@@]2(c3cc(C#CCC(C(=O)OC)C(=O)OC)ccc31)[C@H](c1ccc(OCCO)cc1)N1[C@H](c3ccccc3)[C@H](c3ccccc3)OC(=O)[C@H]1[C@@H]2C(=O)N1CCN(c2ncccn2)CC1 | -0.372 | 1.32 | -0.0431 | 0.905 | 1.25 | 1.64 | 1.14 | 0.977 (inactive) | 0.789 | 0.142
CCOC(=O)C[C@H]1[C@H](OC(=O)c2ccc(-c3ccccc3)cc2)[C@@H](NC(=O)c2ccc3ccccc3n2)c2cc(OCCCO)ccc2N1C(=O)c1ccccc1 | -0.497 | 0.482 | -0.0996 | 0.618 | 1.01 | 0.464 | 0.857 | -0.561 (inactive) | 0.579 | 0.113
C[C@]1(C(=O)O)c2ccccc2C(=O)N(Cc2ccccc2)[C@H]1c1ccc(CO)cc1 | 1.63 | -0.646 | -0.116 | -1.03 | -1.24 | 0.869 | 0.521 | -0.319 (inactive) | -0.42 | -0.164
CC(=O)N1Cc2ccccc2C[C@]2(N=C(c3ccc(OCCCO)cc3)O[C@@H]2c2ccccc2)C1=O | 0.864 | 0.688 | 0.0512 | 0.458 | 0.875 | 1.04 | 1.34 | -2.24 (inactive) | 0.33 | -0.238
COCCOC(=O)N1C(=O)[C@@]2(c3cc(C#CC4=CCCCC4)ccc31)[C@H](C(=O)N1CCN(c3ncccn3)CC1)[C@H]1C(=O)O[C@H](c3ccccc3)[C@H](c3ccccc3)N1[C@@H]2c1ccc(O)cc1 | -0.0505 | 0.181 | 0.0467 | 0.669 | 1.33 | 0.79 | 1.24 | 0.378 (inactive) | 0.442 | 0.208
COC(=O)[C@@]1(Cc2ccccc2)[C@H]2c3cc(C(=O)N4CCCC4)n(Cc4ccsc4Br)c3C[C@H]2CN1C(=O)c1ccccc1 | 0.166 | -0.411 | 0.281 | 0.682 | 1.72 | 1.46 | 1.18 | -0.444 (inactive) | 1.51 | 0.155
COC(=O)[C@@]1(Cc2ccc(OC)cc2)[C@H]2c3cc(C(=O)N4CCCC4)n(CCc4cc5ccccc5[nH]4)c3C[C@H]2CN1C(=O)c1ccccc1 | 0.649 | 0.115 | 0.194 | 0.614 | 1.36 | 1.9 | 1.1 | 0.562 (inactive) | 1.71 | 0.363
O=C1NC(=O)C2C1C=CC(C(O)c1c(F)cccc1Cl)N2Nc1ccccn1 (stereo not given) | 0.154 | 0.238 | 0.0182 | 0.474 | 0.55 | 1.53 | 0.633 | 0.569 (inactive) | -0.014 | 0.0576
CN(C)CCCNC(=O)[C@@]1(C)c2ccccc2C(=O)N(Cc2cc(C(F)(F)F)cc(C(F)(F)F)c2)[C@H]1c1ccc(CO)cc1 | -0.303 | -0.401 | -0.141 | -0.404 | -0.463 | -0.012 | 0.538 | 0.123 (inactive) | -0.353 | 0.192
[N-]=[N+]=Nc1ccccc1[C@@H]1OC(c2ccc(OCCCO)cc2)=N[C@]1(CCS(=O)(=O)c1ccccc1)C(=O)NCCN1CCOCC1 | 0.483 | 1.88 | 0.0315 | 0.664 | 1.58 | 0.806 | 1.25 | 1.2 (inactive) | 0.925 | 0.417
C=CCN1C(=O)[C@]2(CC=C)N=C(c3ccc(OCCCO)cc3)O[C@@H]2c2ccccc21 | 0.967 | 0.194 | 0.123 | 0.0547 | 1.05 | 1.03 | 1.26 | -1.86 (inactive) | 0.61 | 0.0327
C=C(CCCC)C(=O)CC[C@@H](OC(=O)c1cccnc1)c1ccccc1OCCO | 0.0165 | 0.77 | -0.0878 | 0.0032 | -0.872 | -0.413 | -0.0199 | -0.449 (inactive) | -0.604 | -0.0994
CC1CC/C=C\[C@H]2OC34C=CCN(C(C)C)C(=O)[C@H]3N(CCCCCO)C(=O)[C@@H]4C2C(=O)O1 (stereo not given in full) | 0.4 | -1.06 | -0.0996 | -0.47 | -0.704 | -0.187 | 0.0093 | 0.371 (inactive) | -0.386 | -0.191
CC=CC(O)C1C=CC2C(=O)N(c3ccccc3)C(=O)C2N1Nc1ccc([N+](=O)[O-])cc1 (stereo not given) | -0.241 | 0.0149 | -0.0534 | 0.407 | 0.998 | 1.69 | 0.981 | 0.515 (inactive) | 0.126 | -0.0003
C=C(CCCC)/C(=C/C[C@@H](OC(=O)c1ccncc1)c1cccc(OCCO)c1)c1cnc2ccccc2c1 | 0.186 | 0.935 | 0.049 | 1.03 | 1.3 | 0.972 | 1.13 | 2.51 (inactive) | 0.0095 | 0.443
COc1ccc(C(O)C2C=CC3C(=O)N(c4ccccc4)C(=O)C3N2Nc2ccc(C#N)cc2)c2ccccc12 (stereo not given) | 0.983 | 0.707 | 0.0785 | 0.337 | 1.6 | 1.96 | 1.11 | 0.757 (inactive) | 1.2 | 0.0515
NCCCCCCNC(=O)[C@H]1C[C@H]2C(=O)N[C@@H](Cc3ccccc3)C(=O)N2[C@H]1c1ccc(O)cc1 | 0.465 | 0.399 | -0.0334 | 0.0116 | 0.421 | 1.34 | 1.18 | 1.1 (inactive) | 0.377 | -0.196
CC[C@H]1C2=C3C(CC[C@H]4C(OCc5ccc(F)cc5C(F)(F)F)OC[C@](C)([C@@H]34)N(C(=O)OC(C)(C)C)C2)C2COC(=O)OCC21 (stereo not given in full) | 0.0488 | -0.377 | 0.0246 | 0.112 | 1.25 | 1.47 | 0.874 | 1.82 (inactive) | 1.73 | -0.0047
C=C[C@H](COC(C)=O)NS(=O)(=O)c1ccc(Br)cc1 | -0.127 | -0.256 | -0.151 | -0.286 | -0.506 | 0.241 | 0.656 | 1.54 (inactive) | 0.0509 | -0.0618
NCCCCCCNC(=O)[C@@H]1C[C@@H]2C(=O)N3CCC[C@H]3C(=O)N2[C@@H]1c1ccc(O)cc1 | 0.327 | -0.055 | -0.0006 | 0.0841 | 0.337 | 1.9 | 1.18 | 0.15 (inactive) | 1.1 | 0.154
CC(C)C(O)C1C=CC2C(=O)N(C)C(=O)C2N1Nc1ccccc1 (stereo not given) | 0.383 | 0.681 | 0.364 | 0.914 | 1.69 | 1.19 | 1.37 | 2.73 (inactive) | 1.35 | 0.67
C=CCN1C(=O)[C@@]2(CCC(=O)OC(C)(C)C)N=C(c3ccc(OCCCO)cc3)O[C@H]2c2ccccc21 | 0.324 | 0.198 | 0.0698 | 0.0883 | 0.724 | 0.82 | 1.21 | -2.47 (inactive) | 0.278 | -0.195
CCOC(=O)[C@H]1C/C=C/C[C@H](C(=O)OCC)C(=O)O[C@H]2[C@@H](OC)O[C@H](CO)[C@@H](OC(=O)CCc3ccccc3)[C@@H]2OC1=O | -0.146 | -0.267 | 0.461 | -0.485 | -1.08 | 0.815 | -0.0615 | -1.26 (inactive) | -0.555 | -0.169
Cc1ccc(S[C@]2(C(=O)NCC(F)(F)F)CC(=O)N(Cc3ccccc3)[C@@H]2c2ccc(CO)cc2)cc1 | 0.2 | 0.179 | -0.158 | -0.453 | -0.851 | 0.248 | 0.463 | -2.41 (inactive) | -0.543 | -0.266
CCOC(=O)[C@H]1C/C=C/C[C@H](C(=O)OCC)C(=O)O[C@H]2[C@@H](OC)O[C@H](CO)[C@@H](OC(=O)Nc3ccc(OC)cc3)[C@@H]2OC1=O | -0.0119 | 0.753 | 0.0386 | 0.803 | 1.16 | 0.309 | 0.94 | 2.18 (inactive) | 0.363 | 0.675
